# Results: PMC7862700, “An all-to-all approach to the identification of sequence-specific readers for epigenetic DNA modifications on cytosine”
# Legend:
# Assay in all cases: DAPPL (digital affinity profiling via proximity ligation, sequencing); 10 mM Tris-HCl pH 7.5, 50 mM NaCl, 1 mM DTT, 4% glycerol, room temperature, 30 min; GST-TFs on glutathione beads, 16-mer random dsDNA library, 0.1% formaldehyde crosslink after washing; high values mean tight binding
# [1] = biological target: T1, FLI1 (Homo sapiens, UniProt Q01543 1-452); conditions: protein: recombinant; tags: N-terminal GST; dsDNA, one strand shown
# T1 sequence: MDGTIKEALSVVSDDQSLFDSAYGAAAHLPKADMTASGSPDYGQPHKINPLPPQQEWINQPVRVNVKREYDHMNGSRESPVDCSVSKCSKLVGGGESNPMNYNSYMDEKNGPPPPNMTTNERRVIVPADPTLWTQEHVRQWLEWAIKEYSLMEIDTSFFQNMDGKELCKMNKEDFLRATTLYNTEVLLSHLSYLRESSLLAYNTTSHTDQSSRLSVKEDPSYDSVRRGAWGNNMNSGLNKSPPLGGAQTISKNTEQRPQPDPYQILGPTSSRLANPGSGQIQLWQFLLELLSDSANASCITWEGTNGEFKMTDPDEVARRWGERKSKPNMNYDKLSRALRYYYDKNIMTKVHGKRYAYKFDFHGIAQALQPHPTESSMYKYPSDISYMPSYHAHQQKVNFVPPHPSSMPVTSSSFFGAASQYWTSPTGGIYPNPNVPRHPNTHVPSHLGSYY
# In short: (§1)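 A tag-only sample was pooled with DNA-barcoded human transcription factors that had been expressed in yeast as GST fusions and captured on glutathione beads. The pools were incubated for 30 min at room temperature with 200 nmole of a random double-stranded 16-mer DNA library in Tris/NaCl/DTT/glycerol buffer, then washed, crosslinked with 0.1% formaldehyde, proximity-ligated (BsaI/T4 ligase, 1 h, 37 °C), PCR-amplified and sequenced on an Illumina NextSeq500. Binding signal is each hexamer's read frequency for a factor divided by its frequency for the tag-only sample.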
# [2] = biological target: T2, ELK1 (Homo sapiens, UniProt P19419 1-428); conditions: protein: recombinant; tags: N-terminal GST; dsDNA, one strand shown
# T2 sequence: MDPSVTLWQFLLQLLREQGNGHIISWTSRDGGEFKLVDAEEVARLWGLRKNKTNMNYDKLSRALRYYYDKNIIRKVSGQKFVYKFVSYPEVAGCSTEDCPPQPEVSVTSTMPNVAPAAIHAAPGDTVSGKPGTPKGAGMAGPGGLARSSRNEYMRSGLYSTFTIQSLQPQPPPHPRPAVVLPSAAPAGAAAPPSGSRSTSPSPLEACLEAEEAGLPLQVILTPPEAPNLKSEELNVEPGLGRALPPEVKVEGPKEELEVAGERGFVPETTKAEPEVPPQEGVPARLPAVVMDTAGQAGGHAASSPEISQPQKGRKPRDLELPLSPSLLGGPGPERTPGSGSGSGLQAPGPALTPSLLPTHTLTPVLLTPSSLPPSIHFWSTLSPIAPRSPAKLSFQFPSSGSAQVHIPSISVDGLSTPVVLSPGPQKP
# In short: as §1
# [3] = biological target: T3, GABPA (Homo sapiens, UniProt Q06546 1-454); conditions: protein: recombinant; tags: N-terminal GST; dsDNA, one strand shown
# T3 sequence: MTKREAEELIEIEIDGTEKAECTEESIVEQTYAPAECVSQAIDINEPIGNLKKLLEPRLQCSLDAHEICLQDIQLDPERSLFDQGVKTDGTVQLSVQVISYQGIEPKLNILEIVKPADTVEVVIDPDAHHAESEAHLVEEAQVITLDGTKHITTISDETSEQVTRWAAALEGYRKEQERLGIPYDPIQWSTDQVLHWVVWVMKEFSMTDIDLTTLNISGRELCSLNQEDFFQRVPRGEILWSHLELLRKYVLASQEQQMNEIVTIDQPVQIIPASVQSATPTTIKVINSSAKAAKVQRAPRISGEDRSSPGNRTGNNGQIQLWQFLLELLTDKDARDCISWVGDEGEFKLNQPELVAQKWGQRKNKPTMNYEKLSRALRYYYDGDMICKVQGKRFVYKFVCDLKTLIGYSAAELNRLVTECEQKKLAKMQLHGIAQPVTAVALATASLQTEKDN
# In short: as §1
# [4] = biological target: T4, ERG (Homo sapiens, UniProt P11308 1-479); conditions: protein: recombinant; tags: N-terminal GST; dsDNA, one strand shown
# T4 sequence: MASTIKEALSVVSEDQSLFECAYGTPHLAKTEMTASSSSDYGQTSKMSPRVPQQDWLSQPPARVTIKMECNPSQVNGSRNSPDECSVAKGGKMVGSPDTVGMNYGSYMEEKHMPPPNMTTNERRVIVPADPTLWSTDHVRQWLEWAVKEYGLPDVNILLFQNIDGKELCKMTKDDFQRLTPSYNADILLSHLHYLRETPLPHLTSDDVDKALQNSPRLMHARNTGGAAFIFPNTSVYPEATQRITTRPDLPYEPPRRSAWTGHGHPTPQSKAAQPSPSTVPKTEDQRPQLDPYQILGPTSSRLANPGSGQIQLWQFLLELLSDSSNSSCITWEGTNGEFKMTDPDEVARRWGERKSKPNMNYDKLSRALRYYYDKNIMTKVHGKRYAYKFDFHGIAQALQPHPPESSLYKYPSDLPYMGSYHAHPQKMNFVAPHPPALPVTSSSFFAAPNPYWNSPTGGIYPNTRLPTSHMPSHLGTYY
# In short: as §1
# [5] = biological target: ELF1 (Homo sapiens, UniProt P32519 1-619); conditions: protein: recombinant; tags: N-terminal GST; dsDNA, one strand shown
# Chain of ELF1 (P32519 whole entry): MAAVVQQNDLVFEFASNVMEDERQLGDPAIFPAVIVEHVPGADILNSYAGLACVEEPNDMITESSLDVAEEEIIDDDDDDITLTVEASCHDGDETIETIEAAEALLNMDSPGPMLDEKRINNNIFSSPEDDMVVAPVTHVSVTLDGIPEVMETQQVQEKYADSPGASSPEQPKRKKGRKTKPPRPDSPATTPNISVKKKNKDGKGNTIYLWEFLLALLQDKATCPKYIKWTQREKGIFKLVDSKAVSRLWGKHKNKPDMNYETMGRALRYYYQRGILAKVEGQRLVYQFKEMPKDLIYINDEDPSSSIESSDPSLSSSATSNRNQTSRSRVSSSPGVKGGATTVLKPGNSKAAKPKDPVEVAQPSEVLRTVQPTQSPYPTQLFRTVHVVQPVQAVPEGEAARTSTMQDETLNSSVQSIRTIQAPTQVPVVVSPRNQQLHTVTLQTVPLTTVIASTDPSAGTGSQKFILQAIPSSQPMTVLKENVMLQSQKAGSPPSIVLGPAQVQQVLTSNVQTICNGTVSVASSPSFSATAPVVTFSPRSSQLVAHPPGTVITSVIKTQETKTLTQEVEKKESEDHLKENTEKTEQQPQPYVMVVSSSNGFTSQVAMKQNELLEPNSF
# In short: as §1
# [6] = biological target: T5, EHF (Homo sapiens, UniProt Q9NZC4 1-300); conditions: protein: recombinant; tags: N-terminal GST; dsDNA, one strand shown
# T5 sequence: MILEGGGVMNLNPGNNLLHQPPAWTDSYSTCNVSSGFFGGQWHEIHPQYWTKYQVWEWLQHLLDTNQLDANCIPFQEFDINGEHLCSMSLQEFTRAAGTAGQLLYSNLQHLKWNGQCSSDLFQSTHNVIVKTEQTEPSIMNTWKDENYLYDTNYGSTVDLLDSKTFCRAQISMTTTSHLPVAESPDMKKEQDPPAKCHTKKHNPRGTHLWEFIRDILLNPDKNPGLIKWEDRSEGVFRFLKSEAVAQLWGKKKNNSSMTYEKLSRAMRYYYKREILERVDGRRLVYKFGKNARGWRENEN
# In short: as §1
# [7] = biological target: SPI1 (Homo sapiens, UniProt P17947 1-270); conditions: protein: recombinant; tags: N-terminal GST; dsDNA, one strand shown
# In short: as §1
# [8] = biological target: SPIB (Homo sapiens, UniProt Q01892 1-262); conditions: protein: recombinant; tags: N-terminal GST; dsDNA, one strand shown
# Chain of SPIB (Q01892 whole entry): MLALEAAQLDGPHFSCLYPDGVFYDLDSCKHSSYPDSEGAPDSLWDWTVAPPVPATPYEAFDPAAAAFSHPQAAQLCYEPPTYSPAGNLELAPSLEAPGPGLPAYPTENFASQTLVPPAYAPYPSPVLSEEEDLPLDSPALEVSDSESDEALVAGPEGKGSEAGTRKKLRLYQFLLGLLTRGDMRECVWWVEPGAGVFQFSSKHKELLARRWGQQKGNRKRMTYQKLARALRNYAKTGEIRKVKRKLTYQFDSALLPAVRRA
# In short: as §1
# [9] = biological target: T6, ELK3 (Homo sapiens, UniProt P41970 1-407); conditions: protein: recombinant; tags: N-terminal GST; dsDNA, one strand shown
# T6 sequence: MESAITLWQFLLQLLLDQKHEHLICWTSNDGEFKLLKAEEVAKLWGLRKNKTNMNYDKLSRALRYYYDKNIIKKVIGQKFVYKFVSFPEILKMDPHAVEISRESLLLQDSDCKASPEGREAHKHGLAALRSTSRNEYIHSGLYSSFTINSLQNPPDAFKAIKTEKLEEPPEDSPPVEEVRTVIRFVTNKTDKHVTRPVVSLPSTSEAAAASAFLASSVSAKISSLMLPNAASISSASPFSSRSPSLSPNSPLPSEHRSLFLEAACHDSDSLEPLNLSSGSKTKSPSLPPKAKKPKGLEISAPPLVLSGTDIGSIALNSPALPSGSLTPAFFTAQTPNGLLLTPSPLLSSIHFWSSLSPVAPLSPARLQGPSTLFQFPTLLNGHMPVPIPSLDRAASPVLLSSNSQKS
# In short: as §1
# [10] = biological target: T7, FEV (Homo sapiens, UniProt Q99581 1-238); conditions: protein: recombinant; tags: N-terminal GST; dsDNA, one strand shown
# T7 sequence: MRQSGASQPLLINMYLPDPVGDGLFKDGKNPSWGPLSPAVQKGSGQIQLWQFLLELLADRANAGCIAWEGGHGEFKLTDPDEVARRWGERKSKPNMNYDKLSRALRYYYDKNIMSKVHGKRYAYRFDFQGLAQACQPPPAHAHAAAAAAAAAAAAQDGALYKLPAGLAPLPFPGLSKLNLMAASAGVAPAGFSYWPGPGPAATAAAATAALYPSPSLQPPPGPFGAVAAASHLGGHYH
# In short: as §1
# [11] = biological target: ETV5 (Homo sapiens, UniProt P41161 1-510); conditions: protein: recombinant; tags: N-terminal GST; dsDNA, one strand shown
# Chain of ETV5 (P41161 whole entry): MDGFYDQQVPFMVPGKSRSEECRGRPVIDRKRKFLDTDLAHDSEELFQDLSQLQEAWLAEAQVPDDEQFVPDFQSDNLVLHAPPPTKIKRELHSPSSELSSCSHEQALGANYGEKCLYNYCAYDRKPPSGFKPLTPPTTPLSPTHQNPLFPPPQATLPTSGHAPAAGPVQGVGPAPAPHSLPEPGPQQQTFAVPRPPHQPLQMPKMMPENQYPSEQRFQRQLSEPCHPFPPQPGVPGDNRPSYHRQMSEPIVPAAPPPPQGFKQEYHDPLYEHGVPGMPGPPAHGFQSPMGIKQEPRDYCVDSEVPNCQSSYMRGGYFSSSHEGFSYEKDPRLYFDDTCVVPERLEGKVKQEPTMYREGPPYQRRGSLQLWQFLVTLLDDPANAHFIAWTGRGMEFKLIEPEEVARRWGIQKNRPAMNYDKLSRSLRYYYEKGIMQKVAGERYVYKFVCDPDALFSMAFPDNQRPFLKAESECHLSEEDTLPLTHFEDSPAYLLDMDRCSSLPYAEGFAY
# In short: as §1
# [12] = biological target: HSF1 (Homo sapiens, UniProt Q00613 1-529); conditions: protein: recombinant; tags: N-terminal GST; chain copies: 3; dsDNA, one strand shown
# Chain of HSF1 (Q00613 whole entry): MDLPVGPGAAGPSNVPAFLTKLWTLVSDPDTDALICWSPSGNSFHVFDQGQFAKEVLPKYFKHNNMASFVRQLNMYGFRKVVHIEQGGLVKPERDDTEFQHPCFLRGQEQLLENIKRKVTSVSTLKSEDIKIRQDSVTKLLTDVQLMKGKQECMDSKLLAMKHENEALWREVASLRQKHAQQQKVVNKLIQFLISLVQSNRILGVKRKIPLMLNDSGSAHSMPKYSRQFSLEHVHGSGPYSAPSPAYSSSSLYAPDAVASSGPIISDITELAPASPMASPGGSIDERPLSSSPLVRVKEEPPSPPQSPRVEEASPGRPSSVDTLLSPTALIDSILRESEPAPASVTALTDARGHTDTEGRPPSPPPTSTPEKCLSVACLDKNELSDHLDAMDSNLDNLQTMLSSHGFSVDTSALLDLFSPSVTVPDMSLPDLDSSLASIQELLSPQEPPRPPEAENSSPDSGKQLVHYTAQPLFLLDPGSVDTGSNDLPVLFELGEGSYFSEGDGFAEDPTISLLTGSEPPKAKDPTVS
# In short: as §1
# [13] = biological target: T8, SPIC (Homo sapiens, UniProt Q8N5J4 1-248); conditions: protein: recombinant; tags: N-terminal GST; dsDNA, one strand shown
# T8 sequence: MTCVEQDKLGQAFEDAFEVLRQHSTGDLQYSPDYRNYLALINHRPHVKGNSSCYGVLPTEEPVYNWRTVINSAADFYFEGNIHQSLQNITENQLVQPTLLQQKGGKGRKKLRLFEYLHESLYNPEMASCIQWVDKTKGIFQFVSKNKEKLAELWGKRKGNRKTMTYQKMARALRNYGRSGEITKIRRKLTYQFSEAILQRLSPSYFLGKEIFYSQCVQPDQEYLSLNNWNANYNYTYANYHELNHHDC
# In short: as §1
# [14] = biological target: ELF4 (Homo sapiens, UniProt Q99607 1-663); conditions: protein: recombinant; tags: N-terminal GST; dsDNA, one strand shown
# Chain of ELF4 (Q99607 whole entry): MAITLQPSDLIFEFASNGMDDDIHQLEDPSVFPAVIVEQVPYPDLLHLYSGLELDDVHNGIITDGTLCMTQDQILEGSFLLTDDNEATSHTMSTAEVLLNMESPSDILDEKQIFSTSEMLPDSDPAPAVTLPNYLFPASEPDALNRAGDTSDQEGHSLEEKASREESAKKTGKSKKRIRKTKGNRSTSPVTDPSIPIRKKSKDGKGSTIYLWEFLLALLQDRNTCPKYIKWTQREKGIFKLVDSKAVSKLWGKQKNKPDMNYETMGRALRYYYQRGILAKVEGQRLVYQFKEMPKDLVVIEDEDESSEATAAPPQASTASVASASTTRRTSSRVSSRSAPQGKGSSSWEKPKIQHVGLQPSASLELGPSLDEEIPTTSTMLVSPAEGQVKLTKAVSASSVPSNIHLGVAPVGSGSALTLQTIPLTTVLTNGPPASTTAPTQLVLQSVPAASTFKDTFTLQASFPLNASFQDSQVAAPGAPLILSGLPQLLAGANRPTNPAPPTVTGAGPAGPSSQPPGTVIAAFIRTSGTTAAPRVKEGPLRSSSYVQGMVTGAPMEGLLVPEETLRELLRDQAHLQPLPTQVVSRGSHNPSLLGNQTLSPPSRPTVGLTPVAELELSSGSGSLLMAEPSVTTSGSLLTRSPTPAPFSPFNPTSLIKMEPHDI
# In short: as §1
# [15] = biological target: T9, ELK4 (Homo sapiens, UniProt P28324-2 1-405); conditions: protein: recombinant; tags: N-terminal GST; dsDNA, one strand shown
# T9 sequence: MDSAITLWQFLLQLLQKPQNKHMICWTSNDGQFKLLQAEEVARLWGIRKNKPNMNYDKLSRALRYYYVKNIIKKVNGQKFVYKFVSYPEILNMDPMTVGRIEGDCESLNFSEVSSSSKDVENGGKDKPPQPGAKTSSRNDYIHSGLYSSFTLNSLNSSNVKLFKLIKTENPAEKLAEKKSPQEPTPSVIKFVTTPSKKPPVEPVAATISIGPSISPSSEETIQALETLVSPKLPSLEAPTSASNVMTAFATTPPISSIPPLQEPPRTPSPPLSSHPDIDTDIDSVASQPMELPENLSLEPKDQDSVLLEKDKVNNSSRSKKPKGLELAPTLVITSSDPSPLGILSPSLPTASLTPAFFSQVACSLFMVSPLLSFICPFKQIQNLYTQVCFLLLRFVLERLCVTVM
# In short: as §1
# [16] = biological target: T10, ETV2 (Homo sapiens, UniProt O00321 1-342); conditions: protein: recombinant; tags: N-terminal GST; dsDNA, one strand shown
# T10 sequence: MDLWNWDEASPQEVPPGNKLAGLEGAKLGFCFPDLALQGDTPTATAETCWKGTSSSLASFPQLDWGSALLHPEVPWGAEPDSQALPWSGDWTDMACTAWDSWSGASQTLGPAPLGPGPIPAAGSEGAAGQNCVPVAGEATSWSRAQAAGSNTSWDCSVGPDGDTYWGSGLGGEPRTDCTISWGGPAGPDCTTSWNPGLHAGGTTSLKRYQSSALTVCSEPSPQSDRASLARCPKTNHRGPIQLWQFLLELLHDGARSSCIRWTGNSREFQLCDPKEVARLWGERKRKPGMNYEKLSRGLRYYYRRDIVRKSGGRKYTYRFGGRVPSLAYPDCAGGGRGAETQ
# In short: as §1
# [17] = biological target: T11, ELF3 (Homo sapiens, UniProt P78545 1-371); conditions: protein: recombinant; tags: N-terminal GST; dsDNA, one strand shown
# T11 sequence: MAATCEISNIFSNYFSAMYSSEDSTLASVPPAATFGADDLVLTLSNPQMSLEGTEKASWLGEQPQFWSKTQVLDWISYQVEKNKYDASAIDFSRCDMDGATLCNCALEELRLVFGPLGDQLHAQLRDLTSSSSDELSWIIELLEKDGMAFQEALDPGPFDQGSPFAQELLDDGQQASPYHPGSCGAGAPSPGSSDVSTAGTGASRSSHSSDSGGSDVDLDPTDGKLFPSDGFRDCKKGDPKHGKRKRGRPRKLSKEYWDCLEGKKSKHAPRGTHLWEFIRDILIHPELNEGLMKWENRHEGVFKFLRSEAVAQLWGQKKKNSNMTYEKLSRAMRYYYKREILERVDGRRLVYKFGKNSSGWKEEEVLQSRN
# In short: as §1
# [18] = biological target: CRX (Homo sapiens, UniProt O43186 1-299); conditions: protein: recombinant; tags: N-terminal GST; dsDNA, one strand shown
# Chain of CRX (O43186 whole entry): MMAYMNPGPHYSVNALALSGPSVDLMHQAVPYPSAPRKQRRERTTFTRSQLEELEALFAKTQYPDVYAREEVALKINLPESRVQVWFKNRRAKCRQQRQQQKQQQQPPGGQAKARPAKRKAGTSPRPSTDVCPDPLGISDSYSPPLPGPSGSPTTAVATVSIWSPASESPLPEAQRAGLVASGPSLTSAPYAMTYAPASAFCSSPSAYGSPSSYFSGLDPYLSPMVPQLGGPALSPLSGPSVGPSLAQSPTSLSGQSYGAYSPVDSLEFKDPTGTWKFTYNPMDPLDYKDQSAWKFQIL
# In short: as §1
# [19] = biological target: ETV1 (Homo sapiens, UniProt P50549 1-477); conditions: protein: recombinant; tags: N-terminal GST; dsDNA, one strand shown
# Chain of ETV1 (P50549 whole entry): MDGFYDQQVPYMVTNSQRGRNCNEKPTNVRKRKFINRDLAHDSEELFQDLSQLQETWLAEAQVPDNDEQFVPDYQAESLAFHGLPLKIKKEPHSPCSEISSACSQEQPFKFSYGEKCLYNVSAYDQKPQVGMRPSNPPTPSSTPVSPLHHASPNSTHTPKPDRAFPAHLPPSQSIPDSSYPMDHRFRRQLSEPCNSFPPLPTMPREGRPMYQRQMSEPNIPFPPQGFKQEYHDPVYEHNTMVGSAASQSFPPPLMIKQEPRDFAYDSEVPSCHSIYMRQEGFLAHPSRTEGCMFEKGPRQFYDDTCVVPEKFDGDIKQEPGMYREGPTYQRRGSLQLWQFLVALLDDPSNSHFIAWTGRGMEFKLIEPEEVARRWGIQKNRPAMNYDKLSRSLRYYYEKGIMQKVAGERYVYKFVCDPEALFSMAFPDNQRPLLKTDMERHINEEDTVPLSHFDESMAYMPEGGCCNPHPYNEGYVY
# In short: as §1
sequence,measurement,setting,value
TCTTTC,binding signal,[1],"1.43 fold enrichment (6-mer frequency, TF over GST control)"
same,binding signal,[2],"1.27 fold enrichment (6-mer frequency, TF over GST control)"
same,binding signal,[3],"1.41 fold enrichment (6-mer frequency, TF over GST control)"
same,binding signal,[4],"1.3 fold enrichment (6-mer frequency, TF over GST control)"
same,binding signal,[5],"1.37 fold enrichment (6-mer frequency, TF over GST control)"
same,binding signal,[6],"1.43 fold enrichment (6-mer frequency, TF over GST control)"
same,binding signal,[7],"1.51 fold enrichment (6-mer frequency, TF over GST control)"
same,binding signal,[8],"1.41 fold enrichment (6-mer frequency, TF over GST control)"
same,binding signal,[9],"1.39 fold enrichment (6-mer frequency, TF over GST control)"
same,binding signal,[10],"1.39 fold enrichment (6-mer frequency, TF over GST control)"
same,binding signal,[11],"1.36 fold enrichment (6-mer frequency, TF over GST control)"
same,binding signal,[12],"1.82 fold enrichment (6-mer frequency, TF over GST control)"
same,binding signal,[13],"1.31 fold enrichment (6-mer frequency, TF over GST control)"
same,binding signal,[14],"1.32 fold enrichment (6-mer frequency, TF over GST control)"
same,binding signal,[15],"1.46 fold enrichment (6-mer frequency, TF over GST control)"
same,binding signal,[16],"1.42 fold enrichment (6-mer frequency, TF over GST control)"
same,binding signal,[17],"1.19 fold enrichment (6-mer frequency, TF over GST control)"
same,binding signal,[18],"1.41 fold enrichment (6-mer frequency, TF over GST control)"
same,binding signal,[19],"1.47 fold enrichment (6-mer frequency, TF over GST control)"
